This is a sample that favours compounds with a hit; in the whole collection about 7.4% have one here.
FLuc modulator = qHTS profiling assay for firefly luciferase inhibitor/activator using purifed enzyme and Km concentrations of substrates (counterscreen for miR-21 project) | Luciferin 4-monooxygenase (Photinus pyralis), P08659 | purified FLuc, Km substrates, luminescence inhibition | Potency, µM (top dose mostly 57.5 µM), for inactives: top-dose activity change, negative = inhibition, usual class: inhibitors | 6.9% of 360,000 active;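 also: plate controls were vehicle for no effect and reference inhibitor for full effect; nearly all actives have a fitted effect of over 55% in size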
Target sequence (P08659 whole entry, looked up): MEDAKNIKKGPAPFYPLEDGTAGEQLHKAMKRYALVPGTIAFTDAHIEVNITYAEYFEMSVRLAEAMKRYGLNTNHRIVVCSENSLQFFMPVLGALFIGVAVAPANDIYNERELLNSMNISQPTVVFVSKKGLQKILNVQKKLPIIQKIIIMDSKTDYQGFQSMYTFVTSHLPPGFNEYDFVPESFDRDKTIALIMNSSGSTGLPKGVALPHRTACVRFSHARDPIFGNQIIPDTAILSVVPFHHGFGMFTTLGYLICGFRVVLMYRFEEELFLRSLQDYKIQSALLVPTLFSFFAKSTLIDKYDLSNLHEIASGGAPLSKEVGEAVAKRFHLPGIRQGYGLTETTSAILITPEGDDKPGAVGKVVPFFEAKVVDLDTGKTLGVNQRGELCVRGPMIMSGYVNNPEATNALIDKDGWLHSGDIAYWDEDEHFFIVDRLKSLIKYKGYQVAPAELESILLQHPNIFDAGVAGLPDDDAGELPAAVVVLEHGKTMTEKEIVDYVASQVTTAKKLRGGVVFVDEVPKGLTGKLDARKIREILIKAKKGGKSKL
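Purified P. pyralis luciferase, 10 nM final, with Km-level 10 uM D-luciferin and 10 uM ATP in 50 mM Tris acetate pH 7.5, 10 mM Mg acetate, 0.01% Tween-20, 0.05% BSA; 6-point qHTS titration about 60 µM downward; luminescence read.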
SMN2 splice enh = qHTS Assay for Enhancers of SMN2 Splice Variant Expression; HEK293 SMN2-luciferase splicing reporter, luminescence, 30-36 h; Potency, µM (top dose mostly 46.1 µM), for inactives: top-dose activity change, positive = activation, usual class: activators; 2.8% of 210,000 active; AID 1458, 2008; also: % of control where 0% means no effect; nearly all actives have a fitted effect of over 55% in size
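HEK293 cells carry an SMN2 minigene-luciferase reporter in which exon 7 inclusion puts luciferase in frame. Cells were seeded at 2000 cells/well, attached for 10-12 hours, then exposed to compounds for 30-36 hours at 37C before ONE-Glo luminescence.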
p53 reactivator = qHTS assay for re-activators of p53 using a Luc reporter; Potency, µM (titrated, usually from 92.2 µM), inactives show at the highest dose activity change, positive = activation, hits mostly activators; H1299 p53-A138V BP100-luciferase reporter, luminescence, 24 h; AID 504706, 2011; 0.063% of 320,000 active; also: % of control where 0% means no effect; nearly all actives have a fitted effect of over 45% in size
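H1299 (p53-null), stable ts p53-A138V + BP100-Luc; 1000 cells/well, Opti-MEM/10% FBS; cpd 4 pt, 1:5; 24 h, 37 deg C, 5% CO2; detection reagent 10 min RT; luminescence.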
ELG1 genotoxic = qHTS screen for small molecules that induce genotoxicity in human embryonic kidney (HEK293T) cells expressing luciferase-tagged ELG1; Potency, µM (series often up to 46 µM), inactives show top-dose activity change, positive = activation, most hits filed as activators; 1.3% of 330,000 active; HEK293T ELG1-luciferase reporter, luminescence, 16 h; also: % of control where 0% means no effect; nearly all actives have a fitted effect of over 60% in size
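Genotoxicity was scored as increased ELG1-luciferase reporter signal, measured by ONE-Glo luminescence (30 min, room temperature). Compound or vehicle exposure of the HEK293T reporter cells lasted 16 hr at 37°C.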
NPC1 prom act = qHTS Assay for NPC1 Promoter Activators; 2.4% of 320,000 active; Potency, µM (doses to about 9.22 µM), for the others: top-dose activation, hits mostly activators; Huh7 NPC1 promoter luciferase reporter, 24 h; also: % of control where 0% means no effect; nearly all actives have a fitted effect of over 60% in size
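Readout is luciferase luminescence, reflecting NPC1 promoter activation in stably transfected Huh7 cells after 24 h compound exposure at 37 °C in reduced-serum medium with 10% FBS.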
Rab9 promoter act = qHTS Assay for Rab9 Promoter Activators; AID 485297, 2010; 2.8% of 320,000 active; Huh7 Rab9 promoter-luciferase reporter, luminescence, 24 h; Potency, µM (top dose mostly 9.22 µM), for the others: top-dose activation, negative = inhibition, usual class: activators; also: % of control where 0% means no effect; nearly all actives have a fitted effect of over 60% in size
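Huh7 cells stably carrying a Rab9 promoter-luciferase reporter, 1500 cells per well in OP-MEM I with 10% FBS, treated with compound 24 hours at 37C. Luciferase activity read by luminescence after 10 minutes with Amplite reagent.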
Starred values were filed as active, the others as inactive; ? = inconclusive; · = no result shown; [ ] = remark or other dose. Calls follow the shape of the dose curve; as a rule, active = well fitted curve in the direction sought with a large enough effect; inconclusive = small, poorly fitted or top-dose-only effect, or another doubt; inactive = no such curve, though single readings can be large; an effect the other way counts as inactive or inconclusive. Potency is read from the fitted curve at half-maximal effect.

SMILES	FLuc modulator	SMN2 splice enh	p53 reactivator	ELG1 genotoxic	NPC1 prom act	Rab9 promoter act
COCC(C)NC(=O)c1cc(-c2cccc(OC)c2)on1 (centres undefined)	?	?	?	?	?	2.24µM*
O=C(Nc1ccc(OC(F)(F)F)cc1)c1ccc2ccccc2n1	?	-43.4%	13.7%	0.7%	0.7%	5.7%
COc1ccccc1-n1cnc2sc(-c3ccccc3)cc2c1=O	10.7µM*	-20.3%	7.1%	5.4%	?	2.82µM*
COC(=O)CSc1nnc(-c2c[nH]c3ccccc23)o1	15.1µM*	·	·	2.1%	-4.1%	-1.1%
C/C(=N\NC(=O)c1ccccc1F)c1cccc(NC(=O)c2ccccc2)c1	2.69µM*	·	-1.7%	?	23.6%	11.1%
CCn1c2ccccc2c2c3ncc4cccn4c3ccc21	3.01µM*	·	28.2µM*	11.6%	3.16µM*	?
CCN(CC)c1ccc(C=C2C(=O)OC3(CCCCC3)OC2=O)cc1	?	-5.9%	2.6%	-0.2%	-5.2%	9.8%
COc1ccc(CNC(=O)CCCCCNC(=O)N2CCn3c2nc2ccccc23)cc1	16.9µM*	·	-2.8%	0.3%	-13.8%	-1.8%
COc1ccc2nc(C)cc(SCC(=O)NNC(=O)COc3ccccc3)c2c1	-3.1%	-7.3%	-0.5%	-3.6%	0.2%	-2.9%
COCCN1Cc2cccc(C(=O)Nc3ccc(C)cc3)c2C1=O	?	·	-0.8%	-0.4%	-5.1%	-3.4%
Cc1ccc(NC(=O)CCc2c(C)nc3cc(-c4ccccc4)nn3c2C)cc1F	10.7µM*	19.1%	·	·	·	·
Cc1ccc(C(=O)Nc2cc(C(C)C)c(O)c(C(C)C)c2)cc1	23.9µM*	10.9%	?	-6.9%	1.1%	-0.3%
CCOC(=O)c1c(C)[nH]c(C(=O)COC(=O)C2CC2C)c1C (centres undefined)	3.38µM*	?	?	2.59µM*	3.55µM*	3.16µM*
COc1ccccc1CCNC(=O)C1CCC(=O)N(C2CCCCCC2)C1 (centres undefined)	1.1%	·	6.5%	-0.4%	-2.9%	0.0%
Cc1ccc(CCNC(=O)c2ccc(NC(=O)N3CCSc4ccccc43)cc2)cc1	1.3%	-1.1%	·	·	·	·
COc1cccc(NC(=O)CSc2nnc3scc(-c4ccc(Cl)cc4)n23)c1	-10.0%	-18.7%	·	·	·	·
O=C(COc1ccccc1)OCC(=O)c1c[nH]c2ccccc12	?	·	-0.2%	0.4%	4.0%	8.2%
Cc1ccc(Cn2ncc3c(NCCN(C)C)ncnc32)cc1	3.3%	·	-2.2%	1.2%	-4.2%	-1.9%
COCCN(C(=O)CCC(=O)Nc1nccs1)C(C(=O)NCCC(C)C)c1ccc(OC)cc1 (centres undefined)	0.6%	·	2.2%	-2.2%	-1.8%	0.1%
COc1ccc(N2CCN(C(=O)c3ccc(NC(=O)c4nsc5ccccc45)cc3)CC2)cc1	6.75µM*	·	·	·	·	·
CC(C)(C)OC(=O)N1CCC(c2c(C(=O)N3CCC(c4ccccc4)C3)cnn2-c2ccc(Cl)cc2)CC1 (centres undefined)	4.7%	·	·	·	·	·
Cc1ccc(C(=O)Nc2ccc(Cl)cc2C(F)(F)F)c(Cl)c1	10.7µM*	?	?	27.1%	25.8%	?
Cc1ccc(N2CCN(C(=O)c3cnn(-c4ccc(F)cc4F)c3C3CCN(C(=O)OC(C)(C)C)CC3)CC2)c(C)c1	-6.2%	·	·	·	·	·
CC1CCCN(c2ccc3nc4ccccc4c(=O)n3n2)C1 (centres undefined)	1.07µM*	1.26µM*	18.6%	-12.0%	?	?
O=C(NCc1cccnc1)C(=O)Nc1nc2ccccc2s1	15.1µM*	-13.5%	0.5%	?	14.1%	22.4%
SMILES	FLuc modulator	SMN2 splice enh	p53 reactivator	ELG1 genotoxic	NPC1 prom act	Rab9 promoter act
Cc1cc(OCC(=O)N2CCOCC2)ccc1NC(=O)c1ccccc1C	7.57µM*	·	3.7%	?	20.1%	·
COc1[nH]c(/N=C/c2ccccc2)c(C#N)c1C#N	?	-11.3%	-5.1%	0.1%	1.8%	1.7%
CCOc1ccc(OCC(=O)Nc2nccs2)cc1	0.953µM*	5.01µM*	-5.6%	0.92µM*	0.501µM*	?
O=C(NC1CCCCCC1)C(=O)NC1CCCC1	?	12.6µM*	16.1%	18.5%	?	2.24µM*
COc1ccc(NC(=O)c2ccc(NC(=O)CCS(=O)(=O)c3cccs3)cc2)cc1Cl	4.9%	15.8µM*	·	·	·	·
CC(C)(C)c1ccc(C(=O)O/N=C(\N)c2ccccc2)cc1	0.757µM*	·	-9.0%	?	-15.9%	-11.8%
CN(C)/C=C1/N=C(c2ccccc2)OC1=O	-2.7%	-28.2%	8.1%	12.4%	2.1%	0.0%
N#Cc1c(N)nc(N)nc1Nc1ccc(Br)cc1	6.01µM*	·	?	9.2µM*	1.26µM*	1.41µM*
COc1ccc(-c2noc(C3CCCN(C(=O)c4ccccc4)C3)n2)cc1 (centres undefined)	19µM*	·	8.3%	-0.1%	0.1%	-4.6%
CN(C)S(=O)(=O)c1cccc(NC(=O)COC(=O)c2cc3ccccc3oc2=O)c1	13.5µM*	·	19.9%	9.2µM*	3.55µM*	3.16µM*
COc1cc(/C=N/O)ccc1OCc1ccc(C(=O)O)cc1	0.0536µM*	0.398µM*	-12.1%	?	?	0.0891µM*
O=C(CCCc1ccccc1)Nc1cccc(C(=O)O)c1	0.379µM*	1.58µM*	-9.7%	0.5%	0.316µM*	0.251µM*
Cc1cc(C)c2nc3c(c([C@H](O)C4CCCCN4)c2c1)CC/C3=C/c1ccc(Cl)cc1 (some centres undefined)	·	10.0%[9.22 µM]	·	·	·	·
COc1ccc(NC(=O)C2CCCN2S(=O)(=O)c2cccs2)c([N+](=O)[O-])c1 (centres undefined)	2.7%	·	3.7%	-1.9%	-0.8%	0.2%
Cc1ccc(-c2cc(C(=O)O)n(Cc3ccccc3)n2)cc1	?	-20.3%	·	·	·	·
Cc1cnc(NC(=O)c2ccco2)s1	21.3µM*	?	14.5%	?	?	?
CCCc1ccc(OCc2ccc(C(=O)N3CCSCC3)o2)cc1	21.3µM*	·	-0.5%	10.3µM*	2.24µM*	2.24µM*
Cc1ccc2nc(N/N=C/c3ccccc3C#N)nc(-c3ccccc3)c2c1	10.7µM*	-8.1%	10.4%	-5.6%	0.9%	6.6%
COc1cccc(CNc2cnc3ccccc3c2)c1O	2.39µM*	3.55µM*	?	11.6µM*	1.58µM*	1.78µM*
COc1cccc(CNC(=O)Cn2c(=O)cc(C)c3c(C)nn(C)c32)c1OC	-3.0%	·	·	·	·	·
Cc1cccc(N(C)C(CNS(=O)(=O)c2ccccc2)c2ccccc2)c1 (centres undefined)	-1.2%	1.7%	·	·	·	·
Cc1ccc(C2c3c(-c4cc(C)ccc4O)n[nH]c3C(=O)N2Cc2ccco2)cc1 (centres undefined)	-12.1%	-21.8%	·	·	·	·
CCOc1ccc2ccccc2c1/C=N/NC(=O)c1ccc(C)nc1	4.78µM*	·	3.7%	6.1%	0.1%	2.8%
